According to ChEMBL document CHEMBL3988442, “University of Dundee, Small-Polar-MMV Screening Library” (2021):

What follows are compounds tested on Trypanosoma cruzi (assay: Trypanosoma cruzi phosphomannomutase and mannose-1-phosphate guanylyltransferase assay). Details: 10 µM.
Assay type: functional
Set-up: scale not given: direction of the effect not stated beside the values

Going from `CCN(CC1CN(CCc2ccccn2)CCO1)c1cccnn1` (stereo not given) to `Cc1nc(C)n(CC2CN(CCc3ccncc3)CCO2)n1` (stereo not given), the Percent Effect falls from 4.77% to 0.979%.

Compared with `O=C(NCc1ccc(-n2cncn2)nc1)c1ccoc1`, `Cc1nn(-c2ccccc2)nc1C(=O)N1CCCC1c1cnn(C)c1` (stereo not given) is lower in Percent Effect: 11.6% for the first, -2.32% for the second.

Going from `Cc1ccsc1C(=O)N1CC(C(=O)N2CCOCC2)C2(CCOCC2)C1` (stereo not given) to `CC(=O)N1CCC(C(=O)c2cc(C)cnc2N)CC1`, the Percent Effect rises from -8.38% to 3.15%.

First: Cn1ncc2c(=O)[nH]c(CN3CCCC3CC3CCCCC3)nc21 (stereo not given)
Second: CCC1=N[C@@]2(CC[C@@H]3CN(CC4CC4)C[C@@H]32)C(=O)N1C
The Percent Effect of the first is higher: 3.83% for the first, -1.86% for the second.

Going from `CCN1C[C@H]2CCN(C(C)=O)CC[C@H]2S1(=O)=O` to `COCCO[C@@H]1C[C@H]2CN(C(=O)c3cnccn3)CCN2C1`, the Percent Effect rises from -5.7% to -0.965%.

Compared with `COc1ccc(-c2nc(CN3CCOCS3(=O)=O)c(C)o2)cc1`, `Cc1ccc(CN2C[C@@H]3COC[C@@H](NS(C)(=O)=O)[C@@H]3C2)o1` is higher in Percent Effect: -4.58% for the first, 8.69% for the second.

First: Cn1nc(C2CN(C(=O)c3cscn3)C2)c2nccnc21
Second: CN(Cc1ccc(Cl)s1)C(=O)NCc1nnc2n1CCC2
The Percent Effect of the first is lower: 1.38% for the first, 4.2% for the second.

Going from `c1coc(CN2CCCC3(COCCN(Cc4c[nH]nn4)C3)C2)c1` (stereo not given) to `Cn1cnc(S(=O)(=O)N2CCN(Cc3ccco3)CC2)c1Cl`, the Percent Effect rises from -0.193% to 0.291%.

Going from `Cc1ccc(C(=O)N(C)Cc2cc(Br)cs2)c(=O)[nH]1` to `CN(CC(N)=O)S(=O)(=O)c1ccc(F)cc1Cl`, the Percent Effect rises from -3.8% to -0.794%.

Going from `CC(=O)NCC1CCN(CC2CCOc3ccccc3C2)CC1` (stereo not given) to `Cc1cccc2c1OCCC2NCc1c(C)nn(C)c1N(C)C` (stereo not given), the Percent Effect falls from 1.85% to -3.95%.
